An excerpt weighted towards active compounds, which were near 0.4% of everything screened.
Cdc42 wt = modulators (inhibitors or activators) of GTP binding to human Cdc42 wildtype; GST-Cdc42 beads, Bodipy-GTP binding, flow cytometry; actives lie on both sides; percent activity (GTP binding), % at 10 µM; hit rate 0.2% among 190,000; AID 761;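 active means percent activity GTP binding at least 20 points away from the 100% baseline, either down as inhibitor or up as activator; inconclusive means compound flagged as likely green fluorescent from well-wide comparison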;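 further: median bead fluorescence of bound Bodipy-FL-GTP at 100 nM; 0% = excess unlabeled GTP control and 100% = no compound control; below 100% means less GTP binding so inhibitor and above means activator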
Target sequence (P60953 whole entry, looked up): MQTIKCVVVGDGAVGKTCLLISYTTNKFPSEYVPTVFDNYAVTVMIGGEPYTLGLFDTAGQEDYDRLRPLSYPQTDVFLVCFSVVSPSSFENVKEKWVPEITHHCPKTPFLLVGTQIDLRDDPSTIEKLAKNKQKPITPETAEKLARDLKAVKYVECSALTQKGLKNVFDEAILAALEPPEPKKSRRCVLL
Rab2A wt mod = changes GTP binding to wildtype dog Rab2A, up or down; P61105; GST-Rab2 wt beads, Bodipy-GTP binding, flow cytometry; GTP binding activity, % at 10 µM; hit rate 0.19% among 190,000;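 active means GTP binding activity at least 20 points away from 100%, either lowered or raised; inconclusive means signal likely due to the compound's own green fluorescence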;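 further: 0% = beads with excess unlabeled GTP and 100% = no-compound control corrected for plate trend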
HRas wt GTP = human HRas wildtype GTP binding, change in either direction. P01112. GST-Ras wt beads, Bodipy-FL-GTP binding, flow cytometry; actives lie on both sides. GTP binding activity, % at 10 µM. hit rate 0.14% among 190,000;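 active means GTP binding activity at least 20% away from the 100% baseline, either lowered as inhibitor or raised as activator; inconclusive means flagged as likely green fluorescent, judged across all proteins in the well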;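 further: 0% = unlabeled GTP competition control and 100% = no-compound control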
Target sequence (P01112 whole entry, looked up): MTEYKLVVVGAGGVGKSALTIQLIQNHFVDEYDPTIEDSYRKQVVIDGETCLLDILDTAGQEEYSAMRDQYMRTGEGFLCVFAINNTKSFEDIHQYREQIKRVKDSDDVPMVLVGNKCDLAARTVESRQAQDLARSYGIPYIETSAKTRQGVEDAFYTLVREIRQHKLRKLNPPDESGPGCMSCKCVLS
Rac1 mut GTP = modulators of GTP binding to human Rac1 activated mutant; P63000; GST-Rac1 activated beads, fluorescent GTP binding, flow cytometry; actives lie on both sides; 100% means binding = to untreated wells; percent activity (GTP binding), % at 10 µM; hit rate 0.11% among 190,000;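 active means GTP binding at least 20 percentage points away from the 100% baseline, in either direction, so actives lie on both sides; inconclusive means Compound likely fluorescent itself, or too few beads counted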
Rac1 wt GTP bind = alters GTP binding to wildtype human Rac1. P63000. GST-Rac1 beads, fluorescent GTP binding, flow cytometry; actives lie on both sides; 0 = cold GTP competed, 100 = untreated. GTP binding activity (% of control), % at 10 µM. hit rate 0.27% among 190,000. AID 757;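 active means GTP binding activity at least 20 points away from the 100% control level, either lower or higher; inconclusive means compound flagged as likely green fluorescent, judged across all proteins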
Rab7 wt modul = alters GTP binding to wildtype dog Rab7; GST-Rab7 beads, fluorescent GTP binding, flow cytometry; actives lie on both sides; untreated = 100%, excess cold GTP = 0%; GTP binding activity (percent of control), % at 10 µM; hit rate 0.055% among 190,000; AID 758;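 active means fluorescent GTP binding to Rab7 beads changed by at least 20 points from the 100% baseline, either direction, mostly lower; inconclusive means compound itself probably fluorescent, or too few beads counted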;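 further: median green fluorescence of bound Bodipy-FL-GTP per Rab7 bead population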
The depositor's hits bear a star; ? = inconclusive; [ ] = dose if it differs, or a comment.

SMILES	Cdc42 wt	Rab2A wt mod	HRas wt GTP	Rac1 mut GTP	Rac1 wt GTP bind	Rab7 wt modul
CC(=O)OC(C)CS(=O)(=O)c1ccccc1 (stereo not drawn)	93	97	97	93	94	103
CCOC(=O)Cn1nnnc1C(CC)N(Cc1cccs1)Cc1cc2cc(C)ccc2[nH]c1=O (stereo not drawn)	100	100	102	99	102	103
O=C(NCCc1c[nH]c2ccccc12)/C(=C/c1cccnc1)NC(=O)c1ccco1	96	96	97	94	98	98
Cn1c(SCc2nnc(-c3ccccc3)o2)nc2ccccc21	101	103	100	100	102	106
CCN1CCN(C(=S)NCC(C)C)CC1	100	99	100	99	102	101
CCOC(=O)c1c(NC(=O)/C=C/c2ccc3c(c2)OCO3)sc(C)c1CC	83	85	91	77*	87	92
Cc1ccc(/C=C(\CCC(=O)O)c2nc3ccccc3s2)cc1[N+](=O)[O-]	83	79*	86	78*	83	87
O=C(Nc1cccc(-c2nnc(-c3ccco3)o2)c1)c1ccccc1	83	85	84	90	76*	89
Cc1ccc(Cc2cnc(NC(=O)/C(C#N)=C/c3ccc(-c4ccc([N+](=O)[O-])cc4)o3)s2)cc1	82	83	82	83	84	79*
O=[N+]([O-])c1ccc(/C=N/N=C/c2ccc([N+](=O)[O-])o2)o1	92	91	91	90	95	91
COc1cccc(/C=N/NC(=O)C(C)Sc2ccccc2)c1 (stereo not drawn)	94	94	97	94	97	99
O=C(Nc1ccc2nc(-c3cccs3)[nH]c2c1)c1cccs1	75*	77*	75*	86	76*	94
O=C(NCc1ccco1)c1cnn2c(C(F)F)cc(-c3ccccc3)nc12	97	98	98	96	99	99
CC(Oc1ccc(Cl)cc1Cl)c1nc(-c2ccc(NC(=O)c3ccccn3)cc2)no1 (stereo not drawn)	99	100	99	97	106	102
CSc1nc2ccc(NS(=O)(=O)c3c(Cl)cccc3Cl)cc2s1	81	78*	83	79*	79*	84
Cc1nc2nc(SCC(=O)O)nn2c(C)c1Cc1ccccc1Cl	82	78*	84	81	90	83
O=C(CCNS(=O)(=O)c1c(Cl)cccc1Cl)OCC(=O)c1ccccc1	98	97	100	98	104	96
Cn1c(=O)c2c(ncn2CC(O)CNc2cccc(Cl)c2)n(C)c1=O (stereo not drawn)	107	107	106	104	124*[activator]	107
O=[N+]([O-])c1ccccc1/C=C/C=N/n1c(-c2ccco2)n[nH]c1=S	76*	82	80	75*	77*	84
CCN(CC)c1ccc2c(c1)oc(=O)c1c(Cl)cc(=O)oc12	88	89	89	78*	87	93
CC1=C(C(=O)N2CCOCC2)C(c2ccc(OC(F)F)cc2)NC(=S)N1c1ccccc1 (stereo not drawn)	97	96	96	92	96	95
COc1cc(/C=C(/C#N)c2nc3ccccc3[nH]2)ccc1OCc1ccc(C(=O)O)o1	78*	77*	78*	87	85	94
COc1cccc(N/C(SCc2ccccc2F)=C(/C#N)C(=O)NCc2cccs2)c1	106	101	101	99	110	100
CCOC(=O)c1c(NC(=O)CSc2nnc(Cc3ccccc3)o2)sc(C(C)=O)c1C	103	103	103	99	102	96
COC(=O)c1c(N2C(=O)[C@H]3[C@@H](C2=O)[C@]2(C(=O)Nc4c(C)cc(C)cc42)N2CCC[C@@H]32)sc(C)c1C	111	126*[activator]	120*[activator]	107	115	121*[activator]
SMILES	Cdc42 wt	Rab2A wt mod	HRas wt GTP	Rac1 mut GTP	Rac1 wt GTP bind	Rab7 wt modul
O=C(Nc1ncc(Cc2cccc(C(F)(F)F)c2)s1)c1ccc(-c2cccc([N+](=O)[O-])c2)o1	98	94	91	92	96	96
COc1ccc([N+](=O)[O-])cc1-n1cnnn1	97	97	98	97	99	99
CCOC(=O)c1nc(NCc2cccnc2)c2ccccc2n1	97	95	96	97	99	95
COc1cc(NC2c3ccccc3C(=O)N2c2ccc(C)cn2)cc(OC)c1OC (stereo not drawn)	105	100	102	101	107	101
Cc1cc(-c2nnc3n2N=C(c2ccc(-c4ccccc4)cc2)CS3)n[nH]1	76*	79*	78*	81	75*	87
Cc1ccc(C(=O)COC(=O)c2ccc3c(c2)C(=O)N(c2cccc4ncccc24)C3=O)cc1	77*	71*	76*	75*	71*	84
CCC(Sc1nc(-c2ccccc2)cc(=O)[nH]1)C(=O)O (stereo not drawn)	94	93	94	94	96	96
Cc1cc2nc(/C(C#N)=C/c3ccncc3)[nH]c2cc1C	87	94	92	89	86	96
O=C(CN1C(=O)S/C(=C/c2cccnc2)C1=O)N1CCOCC1	83	70*	78*	91	94	88
COc1ccc(OC)c(CNC(=O)c2coc(=O)c3ccccc23)c1	95	96	96	96	98	92
O=[N+]([O-])c1cc(Br)c(O)c(C=Nc2ccc(N3CCOCC3)cc2)c1	79*	87	88	84	84	97
O=C(NC1CCCC1)C1C2C=CC(C2)C1C(=O)N1CCOCC1 (stereo not drawn)	101	99	98	98	98	103
CCCOC(=O)c1c(NC(=O)CCC(=O)O)sc2c1CCCCC2	81	76*	83	80	92	91
O=C1OC(c2ccc(F)cc2)=C/C1=C\c1ccc([N+](=O)[O-])o1	115	118	112	103	113	124*[activator]
CS(=O)(=O)N(CC(=O)NCc1cccnc1)C1CCCCC1	93	93	96	92	99	100
O=C(Cn1ccc([N+](=O)[O-])n1)Nc1ccccn1	96	99	97	97	98	108
O=C(COC(=O)c1cc2ccccc2o1)c1ccccc1	98	98	99	101	102	98
Cc1c(NC(=O)CCN2C(=O)c3ccccc3C2=O)c(=O)n(-c2ccccc2)n1C	81	88	86	84	78*	95
Cc1cc(N=NC(=O)c2ccccc2O)c2ccccc2c1O	76*	78*	83	82	74*	91
COc1ccc(C(=O)Nc2cc(Cl)ccc2C(=O)O)cc1	78*	83	83	77*	81	85
O=c1c2c(-c3ccccc3)csc2nc2c3ccccc3c(NCCN3CCOCC3)nn12	69*	65*	65*	82	55*	70*

Compound activity deposited in PubChem by NMMLSC.
